A number with no mark means an inactive call. Inconclusive results are not listed. The source made the active and inactive calls.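 The calls were made as follows, unless noted: active = normalized viability below 100% at a tested concentration; inactive = the rest.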

The results in this text go back to PubChem BioAssay.

The nature of assay [1]: growth inhibition of DIPG glioma cells, dose response, cell-based, SU-DIPG-XIII, MIPE4.0, CellTiter-Glo, qHTS (AID 1347061; cut-off not given, nearly all actives have AC50 up to about 37 µM;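 also: cells exposed to compound for 48 hours before readout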). The following applies: SU-DIPG-XIII viability, CellTiter-Glo ATP luminescence. Background: Cellular ATP, detected with luciferase, serves as a proxy for viable cell number.
A short description of assay [2]: growth inhibition of DIPG glioma cells, dose response, cell-based, JHH-DIPG-1, MIPE4.0, CellTiter-Glo, qHTS (AID 1347062; cut-off not given, nearly all actives have AC50 up to about 27 µM;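 as to AC50: cells exposed to compound for two days before readout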). The following applies: JHH-DIPG-1 viability, CellTiter-Glo ATP luminescence.
Assay [3] in a line: growth inhibition of DIPG glioma cells, dose response, cell-based, SU-DIPG-IV, MIPE4.0, CellTiter-Glo, qHTS (AID 1347063; cut-off not given, nearly all actives have AC50 up to about 30 µM;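 also: compound exposure lasted 48 hours before the viability readout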). The conditions noted are these: SU-DIPG-IV viability, CellTiter-Glo ATP luminescence.
A short description of assay [4]: growth inhibition of DIPG glioma cells, dose response, cell-based, SU-DIPG-XIII, MIPE5.0, CellTiter-Glo, qHTS (AID 1347064; cut-off not given, nearly all actives have AC50 up to about 23 µM;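 also: cells exposed to compound for 48 hours before the viability read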). The following applies: SU-DIPG-XIII viability, CellTiter-Glo ATP luminescence.
Assay [5] in a line: viability loss in pontine glioma line – cell-based, SU-DIPG-XXV, MIPE5.0, CellTiter-Glo, qHTS, dose response (AID 1347065; cut-off not given, nearly all actives have AC50 up to about 26 µM;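 also: cells exposed to compound for 48 hours before ATP readout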). The conditions noted are these: CellTiter-Glo ATP luminescence.
Assay [6] can be described thus: SU-DIPG-VI glioma cell viability, MIPE4.0 library, CellTiter-Glo luminescence, qHTS (AID 1347066; cut-off not given, nearly all actives have AC50 up to about 30 µM;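 also: cells exposed to compound for 48 hours before readout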). The conditions noted are these: CellTiter-Glo ATP luminescence.
Assay [7] in a line: JHH-DIPG-1 glioma cell viability, MIPE5.0 library, CellTiter-Glo luminescence, qHTS (AID 1347067; cut-off not given, nearly all actives have AC50 up to about 26 µM;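 also: cells exposed to compound for 48 hours before readout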). The following applies: JHH-DIPG-1 glioma viability, CellTiter-Glo ATP luminescence.
Assay [8] is described as follows: SU-DIPG-XXV glioma cell viability, MIPE5.0 library, qHTS (AID 1347068; cut-off not given, nearly all actives have IC50 up to about 30 µM;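 as to IC50: cells exposed to compound for 48 hours before viability readout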). A general note: qHTS replaces the single test concentration by a dilution series.
Assay [9] in a line: ovarian cancer cell viability with rucaparib, profiling panel, oncology-focused library, rucaparib conditional (AID 1508598). The following applies: patient-derived ovarian cancer cells, CellTiter-Glo viability, 144 h, active compounds read low.

As for `Cc1cc(Nc2nc(N[C@@H](C)c3ncc(F)cn3)ncc2Cl)n[nH]1`, the AC50 in assay [1] was 16.6 µM (active); in assay [2], 9.35 µM (active); in assay [3], 13.2 µM (active); in assay [4] it was 1.48 µM (active); in [5], 0.661 µM (active); in [6], 9.35 µM (active). In assay [7], the AC50 was 0.934 µM (active). Also, the IC50 in assay [8] is 1.48 µM (active). Moreover, the viability is 99.3% (active) in assay [9] (at 0.000305 µM, OCI-C5x cells, with rucaparib 10 µM, 100% = cells with rucaparib alone); 105% in assay [9] (at 0.000305 µM, OCI-C5x cells, without rucaparib); 91% (active) in assay [9] (at 0.000305 µM, OCI-P5x cells, with rucaparib 20 µM, 100% = cells with rucaparib alone); 91.4% (active) in [9] (at 0.000305 µM, OCI-P5x cells, without rucaparib); 112% in assay [9] (at 0.00122 µM, OCI-C5x cells, with rucaparib 10 µM, 100% = cells with rucaparib alone); 112% in [9] (at 0.00122 µM, OCI-C5x cells, without rucaparib). For the same molecule, the viability in [9] (at 0.00122 µM, OCI-P5x cells, with rucaparib 20 µM, 100% = cells with rucaparib alone) is 92.4% (active); in assay [9] (at 0.00122 µM, OCI-P5x cells, without rucaparib), 97.8% (active); in assay [9] (at 0.00488 µM, OCI-C5x cells, with rucaparib 10 µM, 100% = cells with rucaparib alone) it was 106%; in assay [9] (at 0.00488 µM, OCI-C5x cells, without rucaparib), 115%; in assay [9] (at 0.00488 µM, OCI-P5x cells, with rucaparib 20 µM, 100% = cells with rucaparib alone), 102%; in assay [9] (at 0.00488 µM, OCI-P5x cells, without rucaparib) it was 99.3% (active). In addition, the viability is 112% in assay [9] (at 0.0195 µM, OCI-C5x cells, with rucaparib 10 µM, 100% = cells with rucaparib alone); 102% in [9] (at 0.0195 µM, OCI-C5x cells, without rucaparib); 101% in assay [9] (at 0.0195 µM, OCI-P5x cells, with rucaparib 20 µM, 100% = cells with rucaparib alone); 99.8% (active) in [9] (at 0.0195 µM, OCI-P5x cells, without rucaparib); 102% in assay [9] (at 0.0781 µM, OCI-C5x cells, with rucaparib 10 µM, 100% = cells with rucaparib alone); 104% in [9] (at 0.0781 µM, OCI-C5x cells, without rucaparib). The viability in [9] (at 0.0781 µM, OCI-P5x cells, with rucaparib 20 µM, 100% = cells with rucaparib alone) was 96.5% (active); in assay [9] (at 0.0781 µM, OCI-P5x cells, without rucaparib), 101%; in [9] (at 0.313 µM, OCI-C5x cells, with rucaparib 10 µM, 100% = cells with rucaparib alone), 97.7% (active); in [9] (at 0.313 µM, OCI-C5x cells, without rucaparib), 102%; in assay [9] (at 0.313 µM, OCI-P5x cells, with rucaparib 20 µM, 100% = cells with rucaparib alone), 85.8% (active); in assay [9] (at 0.313 µM, OCI-P5x cells, without rucaparib), 99.9% (active). Also, the viability in assay [9] (at 1.25 µM, OCI-C5x cells, with rucaparib 10 µM, 100% = cells with rucaparib alone) was 78.7% (active); in [9] (at 1.25 µM, OCI-C5x cells, without rucaparib), 101%; in assay [9] (at 1.25 µM, OCI-P5x cells, with rucaparib 20 µM, 100% = cells with rucaparib alone), 80.1% (active); in [9] (at 1.25 µM, OCI-P5x cells, without rucaparib) it was 86.6% (active); in [9] (at 5 µM, OCI-C5x cells, with rucaparib 10 µM, 100% = cells with rucaparib alone), 46.6% (active); in assay [9] (at 5 µM, OCI-C5x cells, without rucaparib), 55.9% (active). Moreover, the viability in assay [9] (at 5 µM, OCI-P5x cells, with rucaparib 20 µM, 100% = cells with rucaparib alone) was 30.7% (active); in [9] (at 5 µM, OCI-P5x cells, without rucaparib) it was 24.9% (active).
Take `O=C(O)c1ccc(-c2cc3cccnc3c(-c3ccc4nonc4c3)n2)cc1`: the call in assay [1] was inactive. In addition, the AC50 in assay [2] is 20.9 µM (active); in assay [3], 26.4 µM (active).
Turning to `CCOC(=O)[C@@H](N)CCC(=O)N[C@@H](CSCc1ccccc1)C(=O)N[C@@H](C(=O)OCC)c1ccccc1`, the outcome in assay [1], in assay [2], in assay [3] and in assay [8] was inactive. Moreover, the AC50 was 18.6 µM (active) in [4], 26.3 µM (active) in assay [5] and 23.5 µM (active) in assay [7].
As to `O=[N+]([O-])c1ccc(Nc2ccccc2-c2ccccc2)c2nonc12`, the molecule was classed as inactive in [1], in [2] and in assay [3]. Also, the AC50 in assay [4] is 23.5 µM (active); in [5] it was 18.6 µM (active); in assay [6] it was 20.9 µM (active); in [7], 23.5 µM (active).
In the case of `CC(C)NC[C@@H](C(=O)N1CCN(c2ncnc3c2[C@H](C)C[C@H]3O)CC1)c1ccc(Cl)cc1`, the AC50 in [1] is 11.8 µM (active); in assay [2], 23.5 µM (active); in assay [3] it was 7.43 µM (active); in assay [4], 4.68 µM (active); in assay [5], 5.25 µM (active); in assay [6], 2.64 µM (active).

In general, AC50 refers to the concentration at which the activity in the assay is half-maximal. In general, IC50 refers to the point on the concentration scale where inhibition reaches its midpoint. Broadly, the viability is a read-out of living cells in per cent, often relative to untreated cells.
